Data from PubChem BioAssay (Tox21).
Records with an inconclusive call do not appear. Active and inactive are the calls of the source. Unless noted, calls come from the whole dose curve; as a rule, active = well fitted curve in the direction sought with a large enough effect in the repeat runs; inconclusive = weak or mixed curves; inactive = no such curve, though single readings can be large; an effect the other way counts as inactive or inconclusive.

Key:
[1] = qHTS assay to identify small molecule antagonists of the vitamin D receptor (VDR) signaling pathway - cell viability counter screen (AID 743225); note: nearly all actives have a fitted effect of over 50% in size
Outline: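 Parallel cytotoxicity test: VDR-UAS-bla HEK 293T, 3 nM (final) 1-alpha,25-dihydroxyvitamin D3 with test compound, 16 h, 37C. Endpoint is CellTiter-Glo luminescence in the same wells.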

[2] = qHTS assay to identify small molecule agonists of the NFkB signaling pathway (AID 1159509; active = well fitted curve in the direction sought with a large enough effect in the signal ratio in the repeat runs, not every such curve was filed as active; the % refers to the signal ratio; note: series mostly up to about 61 µM)
Outline: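 ME-180 NFkB-bla, 2,000 cells/well, overnight plating; cpd pinned in DMSO, 5 h 37 C; B/G FRET substrate 1.5 h RT; ex 405, em 460/530 nm.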

[3] = qHTS assay to identify small molecule agonists of the NFkB signaling pathway - cell viability counter screen (AID 1159515; calls by dose curve; note: series mostly up to about 61 µM; nearly all actives have a fitted effect of over 55% in size)
Outline: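 5 hr compound treatment of NFkB-bla ME-180 cells (2,000/well, seeded overnight beforehand), followed by reporter substrate for 1.5 hr. CellTiter-Glo added afterward; luminescence after 30 min RT.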

[4] = qHTS assay to identify small molecule agonists of the endoplasmic reticulum stress response signaling pathway (AID 1159516; active = well fitted activation curve with a large enough effect in the signal ratio in the repeat runs, not every such curve was filed as active; the % refers to the signal ratio)
Outline: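 Reporter HeLa cells (ESRE-beta-lactamase) underwent 5 hr compound incubation at 37 C and 5% CO2 in quantitative HTS format. Detection followed 2 hr of FRET substrate loading at room temperature.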

[5] = qHTS assay to identify small molecule agonists of the endoplasmic reticulum stress response signaling pathway - cell viability counter screen (AID 1159517; calls by dose curve;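 note: HeLa cells carrying an ER stress response element beta-lactamase reporter; series mostly up to about 61 µM; nearly all actives have a fitted effect of over 50% in size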)
Outline: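 HeLa cells carrying an ESRE-driven beta-lactamase reporter receive compound for 5 hr at 37 C. Cell viability is then gauged with CellTiter-Glo by luminescence, 30 min at room temperature.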

[6] = qHTS assay to identify small molecule antagonists of the retinoid-related orphan receptor gamma (ROR-gamma) signaling pathway - cell viability counter screen (AID 1159520); note: nearly all actives have a fitted effect of over 50% in size
Outline: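 Cytotoxicity was read from cellular ATP (CellTiter-Glo luminescence) after 16 hr at 37 C with 1 uM doxycycline induction. The inducer was added 2 hr after compound transfer to Tet-on ROR gamma CHO cells.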

[7] = qHTS assay to identify small molecule agonists of the AP-1 signaling pathway - cell viability counter screen (AID 1159525; calls by dose curve; note: nearly all actives have a fitted effect of over 55% in size)
Outline: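 Luminescent ATP readout (Cell Titer Glo, 30 min RT), normalised to DMSO and tetra n-octyl ammonium bromide controls. Cells were ME-180 AP-1-bla in 0.5% dialyzed FBS Opti-MEM, with a 5 h, 37 °C compound exposure.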

[8] = qHTS assay to identify small molecule agonists of the AP-1 signaling pathway (AID 1159526; calls by dose curve)
[9] = biological target: Retinoic acid receptor RXR-alpha (Homo sapiens) (UniProt P19793); assay: qHTS assay to identify small molecule agonists of the RXR signaling pathway (AID 1159527; calls by dose curve; note: nearly all actives have a fitted effect of over 35% in size; note: potency is the fitted concentration of half-maximal effect)
Chain of Retinoic acid receptor RXR-alpha (Homo sapiens) (P19793 whole entry, looked up): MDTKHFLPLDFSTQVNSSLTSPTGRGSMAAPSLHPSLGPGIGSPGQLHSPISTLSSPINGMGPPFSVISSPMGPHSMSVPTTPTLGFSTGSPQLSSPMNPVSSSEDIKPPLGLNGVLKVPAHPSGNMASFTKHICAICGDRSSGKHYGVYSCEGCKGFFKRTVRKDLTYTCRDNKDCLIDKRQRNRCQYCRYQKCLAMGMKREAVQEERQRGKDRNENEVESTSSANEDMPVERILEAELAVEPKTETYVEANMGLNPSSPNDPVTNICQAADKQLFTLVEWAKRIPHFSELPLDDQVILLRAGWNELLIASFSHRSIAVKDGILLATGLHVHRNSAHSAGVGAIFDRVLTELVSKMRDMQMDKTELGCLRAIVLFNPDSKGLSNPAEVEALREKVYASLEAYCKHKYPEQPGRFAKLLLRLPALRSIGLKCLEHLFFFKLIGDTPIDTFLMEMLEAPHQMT
Outline: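 16 hr incubation of compound-treated RXR-alpha-UAS-bla HEK 293T cells (2% charcoal-stripped FBS, 37 C) preceded a 2 hr room-temperature LiveBLAzer FRET substrate step and blue/green fluorescence measurement.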

[10] = qHTS assay to identify small molecule agonists of the RXR signaling pathway - cell viability counter screen (AID 1159529);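 note: HEK 293T cells carrying an RXR-alpha UAS beta-lactamase reporter; series mostly up to about 77 µM; nearly all actives have a fitted effect of over 50% in size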
Outline: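 In this parallel viability measure, GeneBLAzer RXR-alpha HEK 293T cells (2% charcoal-stripped FBS) were given a 5 hr preincubation, treated with compounds 16 hr at 37 C, and read by CellTiter-Glo luminescence.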

[11] = qHTS assay to identify small molecule antagonists of the retinoid acid receptor (RAR) signaling pathway - cell viability counter screen (AID 1159551); note: nearly all actives have a fitted effect of over 35% in size
Outline: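 Seed C3RL4 cells; next day add compound, then retinol to 1 uM final; incubate 6 h at 37 C; add CellTiter-Glo; read luminescence after 30 min at RT.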

[12] = qHTS assay to identify small molecule antagonists of the retinoic acid receptor (RAR) signaling pathway (AID 1159552; note: nearly all actives have a fitted effect of over 50% in size)
Outline: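 C3RL4 RARE-luc cells, overnight plating; retinol 1 uM final added right after compound; 6 hr 37 C; luciferase read at 30 min RT.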

[13] = qHTS assay to identify small molecule agonists of the vitamin D receptor (VDR) signaling pathway - cell viability counter screen (AID 743224); note: nearly all actives have a fitted effect of over 50% in size; note: potency is the fitted concentration of half-maximal effect
Outline: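 Here cell health was gauged by luminescent ATP detection (CellTiter-Glo, 30 min RT) in VDR-bla cells that had been incubated with test compounds for 16 h at 37C and 5% CO2.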

[14] = qHTS assay to identify small molecule agonists of the retinoic acid receptor (RAR) signaling pathway (AID 1159553)
Outline: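 Activation of retinol signaling was monitored via a RARE luciferase reporter in C3RL4 cells. After 6 hr compound treatment at 37 C, detection reagent was added for 30 min at room temperature before luminescence reading.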

[15] = biological target: Nuclear receptor ROR-gamma (Homo sapiens) (UniProt P51449); assay: qHTS assay to identify small molecule antagonists of the retinoid-related orphan receptor gamma (ROR-gamma) signaling pathway (AID 1159521)
Outline: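 Decreased RORE-driven luciferase luminescence indicates antagonism. Tet-on RORγ CHO cells received compound, then 1 uM final doxycycline 2 h later; signal read after 16 h incubation.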

[16] = qHTS assay to identify small molecule antagonists of the estrogen related receptor (ERR) signaling pathway - cell viability counter screen (AID 1224818);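 note: series mostly up to about 46 µM; viability measured after 17.5 h of compound exposure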
Outline: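 In the same ERR cell assay, compound-treated wells (17.5 h, 37 C) were multiplexed with a fluorogenic viability reagent, CellTiter-Fluor, read after 30 min to flag cytotoxic substances.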

[17] = qHTS assay to identify small molecule antagonists of the estrogen related receptor signaling pathway with the pleiotropic PPARgamma coactivator (PGC) cell viability counter screen (AID 1224822; note: series mostly up to about 46 µM)
Outline: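 Compounds in DMSO, with positive and negative controls, were applied to PGC/ERR cells (2,000/well) and left 17.5 h at 37 C before CellTiter-Fluor detection.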

Measured: Potency

CCCCCCBr
not listed: [13] | [14] | [15] | [16] | [17]
inactive: all other assays above

C[N+](C)=CCl
not listed: [14] | [15] | [16] | [17]
inactive: all other assays above

CNC(=O)Oc1c(C(C)(C)C)cc(C)cc1C(C)(C)C
not listed: [10] | [14] | [15] | [16] | [17]
inactive: all other assays above

O=C(O)c1cccc(Cl)c1
not listed: [15] | [16] | [17]
inactive: all other assays above

CC(Cl)(Cl)[N+](=O)[O-]
not listed: [9] | [15] | [16] | [17]
inactive: all other assays above

c1ccc(N2CCNCC2)cc1
not listed: [9] | [12] | [14] | [15] | [16] | [17]
inactive: all other assays above

C1CCC(C2CCCCC2)CC1
active: [9] 38.9 µM
not listed: [1] | [10] | [15] | [16] | [17]
inactive: all other assays above

CNCC(=O)c1ccc(O)c(O)c1
not listed: [10] | [12] | [14] | [15] | [16] | [17]
inactive: all other assays above

COP(=S)(OC)Oc1c(Cl)cc(C)cc1Cl
not listed: [9] | [14] | [15] | [16] | [17]
inactive: all other assays above

C[C@]12CC[C@H]3[C@@H](CC=C4C[C@@H](O)CC[C@@]43C)[C@@H]1CC[C@@H]2O
not listed: [10] | [13] | [15] | [16] | [17]
inactive: all other assays above

O=C1CN=C(c2ccccc2)c2cc([N+](=O)[O-])ccc2N1
not listed: [1] | [3] | [12] | [14] | [16] | [17]
inactive: all other assays above

ClC(Cl)C(Cl)Cl
not listed: [1] | [10] | [13] | [14] | [15] | [16] | [17]
inactive: all other assays above

Cc1cc(C)nc(Nc2ccccc2)n1
not listed: [1] | [10] | [14] | [15] | [16] | [17]
inactive: all other assays above

Cc1ncc(CNC(=O)N(CCCl)N=O)c(N)n1
not listed: [14] | [15]
inactive: all other assays above

Oc1c(Cl)cccc1Cl
not listed: [10] | [14] | [15] | [16] | [17]
inactive: all other assays above

CCOC(=O)/C=C(C)/C=C/C[C@@H](C)CCCC(C)C
active: [13] 34.7 µM
not listed: [12] | [15] | [16] | [17]
inactive: all other assays above

CNC(=O)Oc1ccccc1C1OCCO1
not listed: [10] | [13] | [14] | [15] | [16] | [17]
inactive: all other assays above

COc1ccc(C(=O)N2CCCC2=O)cc1
inactive: [16] | [17]
